Measured values reported in PMC4336329 (PLoS ONE, 2015).
Among all 310,000 compounds or so, about 14,000 (4.5%) showed an effect of 50% or more. The effect is printed as a negative number. The sample as a whole holds a higher share of strong results than the screen did.

Target: human ether-à-go-go-related gene (hERG) potassium channel (human, UniProt Q12809)
Test: primary screen, population patch clamp on CHO cells stably expressing hERG; higher = less effect of the substance
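Note: peak tail current of the secondary pulse compared with the same well before compound.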

human ether-à-go-go-related gene (hERG) potassium channel, sequence (Q12809 whole entry, looked up): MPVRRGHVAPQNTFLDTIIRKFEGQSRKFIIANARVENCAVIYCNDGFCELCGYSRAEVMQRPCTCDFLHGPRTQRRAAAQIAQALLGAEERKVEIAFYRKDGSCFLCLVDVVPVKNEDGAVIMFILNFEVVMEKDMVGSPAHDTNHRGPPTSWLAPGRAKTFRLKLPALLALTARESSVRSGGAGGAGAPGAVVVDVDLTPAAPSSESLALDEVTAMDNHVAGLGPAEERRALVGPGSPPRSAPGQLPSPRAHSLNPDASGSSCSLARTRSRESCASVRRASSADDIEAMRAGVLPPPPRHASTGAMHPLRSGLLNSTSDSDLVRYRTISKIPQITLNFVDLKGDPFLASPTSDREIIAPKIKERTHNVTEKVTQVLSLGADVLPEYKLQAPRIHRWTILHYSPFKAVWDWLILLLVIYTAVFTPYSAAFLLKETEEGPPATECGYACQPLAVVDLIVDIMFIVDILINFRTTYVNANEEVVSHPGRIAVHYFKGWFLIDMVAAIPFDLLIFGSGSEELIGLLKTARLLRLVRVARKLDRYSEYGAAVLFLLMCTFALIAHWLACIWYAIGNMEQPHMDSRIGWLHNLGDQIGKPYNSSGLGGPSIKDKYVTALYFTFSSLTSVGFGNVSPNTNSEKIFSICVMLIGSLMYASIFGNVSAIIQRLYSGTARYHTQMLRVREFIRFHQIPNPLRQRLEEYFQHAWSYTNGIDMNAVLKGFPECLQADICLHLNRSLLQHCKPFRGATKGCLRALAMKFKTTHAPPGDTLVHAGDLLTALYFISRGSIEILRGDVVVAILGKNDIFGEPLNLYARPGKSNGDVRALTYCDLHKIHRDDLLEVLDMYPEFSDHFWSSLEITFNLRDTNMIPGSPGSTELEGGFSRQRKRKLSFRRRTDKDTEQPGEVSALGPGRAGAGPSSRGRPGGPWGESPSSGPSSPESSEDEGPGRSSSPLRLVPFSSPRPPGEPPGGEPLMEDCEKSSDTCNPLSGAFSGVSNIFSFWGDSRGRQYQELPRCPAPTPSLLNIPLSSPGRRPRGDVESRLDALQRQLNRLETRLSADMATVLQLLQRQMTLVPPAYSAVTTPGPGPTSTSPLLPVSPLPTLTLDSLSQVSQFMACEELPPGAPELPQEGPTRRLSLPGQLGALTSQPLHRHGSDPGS

Row | SMILES | hERG current change (%, negative = inhibition) at 10uM
1 | CN1CCN(C(=S)c2ccc(-c3cc(Cl)ccc3Cl)o2)CC1 | -20.7%
2 | CCCCn1c(SCc2nc3ccccc3s2)nc2ccccc2c1=O | -54.7%
3 | Cc1cccc(CNc2ncnc3ccc(-c4ccoc4)cc23)c1 | -12.4%
4 | CCCCN(C)Cc1c(C)[nH]c2ccccc2c1=O | -2.26%
5 | Cc1ccccc1C(=O)N/N=C/c1ccccn1 | 5.6%
6 | Cc1cc(=O)[nH]c(SCc2nc3ncccn3c2Br)n1 | 14.6%
7 | N#Cc1nc(-c2ccco2)oc1NCCc1ccccc1 | -5.59%
8 | C=CCn1c(NCc2ccco2)nc2ccccc21 | -8.07%
9 | CC(=O)N1CCN(C(=O)c2cccc(S(=O)(=O)N3CCN(c4ccccc4)CC3)c2)CC1 | -16.5%
10 | Cc1cc(OCCCCCN2CCCC2)ccc1Cl.O=C(O)C(=O)O | -77.2%
11 | COc1cccc(NC(=O)COc2c(F)c(F)c(C(F)(F)F)c(F)c2F)c1 | 8.02%
12 | CC(OC(=O)c1nn(C)c(=O)c2ccccc12)C(=O)Nc1ccc(S(N)(=O)=O)cc1 (stereo not shown) | 11.6%
13 | O=S(=O)(c1ccccc1)N1CCN(c2ccnc3cc(Cl)ccc23)CC1 | -84%
14 | CCOC(=O)C1CCN(c2c(Nc3ccc(C)c(C)c3)c(=O)c2=O)CC1 | -12.6%
15 | CC(C)(C)CN1CCN(Cc2c[nH]c3ccccc23)CC1CCO (stereo not shown) | 15.5%
16 | O=C(/C=C/c1ccc(Cl)cc1)N1CCOCC1 | 9.65%
17 | O=c1[nH]c2ccccc2n1CCCN1CCC(n2c(=O)[nH]c3cc(Cl)ccc32)CC1 | -65.5%
18 | O=[N+]([O-])c1ccccc1N(CC1CO1)S(=O)(=O)c1ccccc1 (stereo not shown) | 2.02%
19 | N#C/C(=C\c1cccc(OCC(=O)O)c1)c1nc2ccccc2[nH]1 | 19.6%
20 | COCCCNCCCOc1ccc(C)cc1Br.O=C(O)C(=O)O | -30.7%

Row | SMILES | hERG current change (%, negative = inhibition) at 10uM
21 | Cc1cc(=O)oc2ccc(OC(=O)c3cccc(S(=O)(=O)N4CCOCC4)c3)cc12 | -70.5%
22 | O=C(O)CSc1nnc(-c2cccs2)n1-c1ccc(Cl)cc1 | -6.94%
23 | COc1ccc(OC)c(-c2nn(-c3ccccc3)cc2C(=O)NCC(c2ccco2)N2CCCC2)c1 (stereo not shown) | -63.7%
24 | O=C(CSc1ccc2nnc(-c3cccnc3)n2n1)Nc1ccccc1C(F)(F)F | -33.3%
25 | COc1ccc(NC(=O)CN2CCC(C(N)=O)CC2)cc1 | 2.76%
26 | Cc1nn(-c2ccc(Cl)cc2)c(N)c1C(O)(CSc1nccn1C)C(F)(F)F (stereo not shown) | -22.9%
27 | COc1ccc(CNCc2c(O)c(Cl)cc3c(C)c(C)c(=O)oc23)c(OC)c1.Cl | -3.6%
28 | COc1ccc(N2CCN(C(=O)C(OC(C)=O)c3ccccc3)CC2)cc1 (stereo not shown) | -0.89%
29 | COc1ccc(C(=O)NC(Cc2c[nH]c3ccccc23)C(=O)O)cc1 (stereo not shown) | 12.4%
30 | COc1ccc(C2CC(c3cccs3)=NN2C(=O)CCC(=O)O)cc1 (stereo not shown) | 10.5%
31 | CCOC(=O)/C(C#N)=C\C=C1C=CN(C)C=C1 | 0.0919%
32 | O=C(CCCCl)Nc1nc(-c2ccc3c(c2)OCCO3)cs1 | 9.6%
33 | CC(=O)SC(C)CC(=O)Nc1ccccc1 (stereo not shown) | 7.33%
34 | Cl.O=[N+]([O-])c1ccc(OCC(O)CNC2CCCC2)cc1 (stereo not shown) | -76.2%
35 | O=C(CSc1nnc(-c2ccncc2)o1)N1CCCC1 | -19.1%
36 | Cc1nc2nc(C)c(CCC(=O)N3CCOCC3)c(C)n2n1 | -21%
37 | CCN1CCN(c2nc3sc4c(c3c(=O)n2-c2ccc(OC)cc2)CCCCC4)CC1 | -60.3%
38 | CC1CCc2cc(F)cc3c(O)c(C(=O)NCCN(C)C)c(=O)n1c23.Cl (stereo not shown) | -1%
39 | O=C(Cn1nc2n(c1=O)-c1ccccc1SC2)N/N=C/c1ccncc1 | -1.97%
40 | COc1ccc2c(C(=O)c3ccc(C)cc3)n(CCC(N)=O)[n+]([O-])c2c1 | -6.56%

Row | SMILES | hERG current change (%, negative = inhibition) at 10uM
41 | O=C(c1cccc(S(=O)(=O)N2CCN(c3ccccc3)CC2)c1)N1CCCCCCC1 | -33.4%
42 | OCCC1CN(Cc2ccc(F)cc2)CCN1CCCc1ccccc1 (stereo not shown) | -68.2%
43 | COc1ccc(NC(=O)c2ccc(-c3ccc([N+](=O)[O-])cc3)o2)cc1 | -33.1%
44 | O=C(Nc1ncccc1Cl)C(Sc1ccccc1)c1ccccc1 (stereo not shown) | 8.58%
45 | O=C(c1ccc(-n2ccnc2)cc1)N1CCCC(CO)(Cc2cccc(Cl)c2)C1 (stereo not shown) | -60.4%
46 | Cc1ccc(CNCc2ccc3c(c2)OCO3)cc1 | -0.503%
47 | COc1ccc(-n2c(SCCNCCO)nc3sc4c(c3c2=O)CCCC4)cc1 | -55.7%
48 | O=C(Cn1cccc1C(=O)c1ccccc1)NCc1ccc(Cl)cc1 | 18.7%
49 | Cc1ccc(-n2nc(C)c3c(C)c(CCC(=O)NCc4ccccc4)c(C)nc32)cc1 | 10.5%
50 | COCCNC(=O)c1ccc(-n2c(SCc3cccnc3)nc3ccccc3c2=O)cc1 | -8.88%
51 | CC(C(=O)NCC1CCCO1)n1cccc1C(=O)c1ccccc1 (stereo not shown) | 15.1%
52 | CCCc1c(C(=O)Nc2ccc(F)cc2)cnn1-c1ccccc1 | 12.5%
53 | O=C(NC1CC1)c1sccc1-n1cccc1 | 8.56%
54 | Cc1ccc(S(=O)(=O)NCC(=O)OCC(=O)Nc2cccc(S(=O)(=O)NC3=NCCCCC3)c2)cc1C | -1.1%
55 | CCOc1ccccc1NC(=O)C1CCCN(c2c(CC)c(C)nc3ncnn23)C1 (stereo not shown) | -65.1%
56 | CCOC(=O)C1=NNC(C(=O)c2ccc(OC)cc2)C1c1ccccc1 (stereo not shown) | -9.43%
57 | CCCCNC(=S)Nc1ccc(F)cc1 | 20.6%
58 | CCn1c(COc2cccc(C)c2)nnc1SCC(=O)Nc1cccc(C(=O)O)c1 | 9.41%
